PAFAH1B3 inh – blocks human PAF acetylhydrolase 1B catalytic subunit 3. Q15102. recombinant PAFAH1B3, FP-rhodamine probe, fluorescence polarization. inhibition, % at 3.39 µM. hit rate 0.28% among 340,000;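 active means inhibition above the screen-wide average of all tested compounds plus 3 SD, cut at about 25% in these data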;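 further: 0% = enzyme with DMSO only and 100% = wells lacking PAFAH1B3 protein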
PAFAH2 FP inh – inhibitors of human PAFAH2. Q99487. recombinant PAFAH2, FP-rhodamine activity probe, fluorescence polarization. inhibition, % at 3.39 µM. hit rate 0.99% among 340,000. AID 492956;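 active means inhibition above the mean over all tested compounds plus 3 SD, cut at about 30% in these data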;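 further: inhibitors block probe labeling of enzyme so polarization drops; 0% = enzyme with DMSO and 100% = wells lacking PAFAH2 protein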
pPAFAH FP inh – pPAFAH (human) enzyme inhibition | Q13093 | recombinant pPAFAH, FP-rhodamine probe fluorescence polarization | inhibition, % at 3.39 µM | hit rate 1.5% among 330,000 | AID 463082;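 active means inhibition above the mean inhibition across the screen plus 3 SD, cut at about 25% in these data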;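 further: inhibitors block binding of the rhodamine activity-based probe so polarization drops; 0% = enzyme with DMSO and 100% = wells lacking pPAFAH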
Target sequence (Q13093 whole entry, looked up): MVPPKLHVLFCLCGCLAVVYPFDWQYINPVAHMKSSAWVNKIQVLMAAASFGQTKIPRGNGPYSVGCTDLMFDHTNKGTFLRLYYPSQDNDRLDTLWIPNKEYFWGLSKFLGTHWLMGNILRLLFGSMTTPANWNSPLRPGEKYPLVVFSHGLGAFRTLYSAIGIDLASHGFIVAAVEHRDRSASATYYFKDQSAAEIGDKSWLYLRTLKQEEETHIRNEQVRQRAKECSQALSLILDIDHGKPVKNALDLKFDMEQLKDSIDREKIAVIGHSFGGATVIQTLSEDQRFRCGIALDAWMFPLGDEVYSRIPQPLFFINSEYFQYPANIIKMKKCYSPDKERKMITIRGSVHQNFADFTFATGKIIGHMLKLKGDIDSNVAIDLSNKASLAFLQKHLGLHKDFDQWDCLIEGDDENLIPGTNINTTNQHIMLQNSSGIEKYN
PAFAH1B2 inh – PAFAH1B2 (human) inhibition. P68402. recombinant PAFAH1B2, FP-rhodamine activity probe, fluorescence polarization. inhibition, % at 3.39 µM. hit rate 1.2% among 340,000. AID 492953;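 active means inhibition above the mean of all tested compounds plus 3 SD, cut at about 24% in these data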;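 further: 0% = enzyme with DMSO and 100% = wells lacking PAFAH1B2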
LYPLA2 counter – blocks human lysophospholipase 2, a PME1 counter-screen. recombinant LYPLA2, FP-Rh probe fluorescence polarization. hit rate 0.38% among 320,000. AID 2177. O95372. inhibition, % at 5.9 µM;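 active means inhibition above the screen-wide mean plus 3 SD, limit set per campaign, cut at about 26% in these data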;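 further: 0% = LYPLA2 with DMSO and 100% = wells lacking LYPLA2 enzyme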
LYPLA1 inh – counter-screen for PME1 inhibitors: inhibitors of human LYPLA1; O75608; recombinant LYPLA1, FP-Rh probe fluorescence polarization; inhibition, % at 5.9 µM; hit rate 0.16% among 320,000; AID 2174;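 active means inhibition above the mean of all tested compounds plus 3 SD, set per campaign, cut at about 14% in these data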;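 further: inhibitors block serine hydrolase probe labeling of LYPLA1 so polarization falls; 0% = enzyme with DMSO and 100% = wells lacking LYPLA1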
* hit, by the source's call; . = not tested or not shown. A selection: hits, their analogues and other compounds. The true share with any hit is near 2.9%.

SMILES	PAFAH1B3 inh	PAFAH2 FP inh	pPAFAH FP inh	PAFAH1B2 inh	LYPLA2 counter	LYPLA1 inh
O=C(CCNS(=O)(=O)c1ccc(Cl)cc1)N1CCCCCC1	-4	2	12	27*	-5	-2
O=C(NCC1CCCC(CNC(=O)Nc2ccc(Cl)cn2)C1)Nc1ccc(Cl)cn1 (stereo unspecified)	-2	21	2	26*	-3	-4
O=C(Nc1ccc(F)cc1)Nc1ccc(N2CCCC2)c(S(=O)(=O)Nc2ccccc2Cl)c1	-7	-24	25*	-6	-2	-25
COc1ccc(C(=O)OCC(=O)NC(=O)NCc2ccccc2)cc1[N+](=O)[O-]	7	10	-3	7	7	-1
CC(C)C[C@H](N)c1nnc(SCc2ccc(Cl)cc2)o1	-5	-3	1	22	2	1
CCOc1cccc(C2C(C(=O)c3ccco3)=C(O)C(=O)N2Cc2ccncc2)c1 (stereo unspecified)	9	10	4	1	3	0
CCCOc1ccc(C(CC(=O)O)NC(=O)C(c2ccccc2)c2ccccc2)cc1 (stereo unspecified)	4	1	2	26*	1	1
Cc1nn(C)c(C)c1NC(=O)c1cnn2c(C(F)F)cc(-c3ccccc3)nc12	.	.	1	.	0	7
COc1ccc(/C=C2\SC(=O)N(CCNC(=O)Cc3coc4cc(C)ccc34)C2=O)cc1OC	-2	-2	11	2	7	-4
COc1cccc(CC(=O)Nc2cc(S(=O)(=O)N3CCOCC3)ccc2N2CCOCC2)c1	15	8	1	2	5	0
Oc1c(Br)cc(/C=N/n2c(-c3ccccc3)n[nH]c2=S)c(Br)c1O	.	.	88*	.	6	-8
COc1ccc(CCN2C(=O)CC(Nc3ccc(N4CCOCC4)cc3)C2=O)cc1OC (stereo unspecified)	12	-4	17	3	7	0
CCOC(=O)c1sc(NC(=O)CSc2nnc(C)s2)c(C(=O)OCC)c1C	0	-1	0	5	-10	-4
COc1cc(NC(=O)c2ccccc2OCc2ccccc2)cc(OC)c1OC	9	-1	7	-2	-1	-2
Cc1ccc2nc(SCC(=O)N3CCN(c4ccccc4)CC3)[nH]c2c1	3	7	3	30*	3	-2
O=C1CN(C(=O)CSc2nc3c(cnn3-c3ccccc3)c(=O)[nH]2)c2ccccc2N1	2	2	-2	1	-3	1
COC(=O)c1sc(-c2ccc(C(C)(C)C)cc2)cc1NC(=O)CCC(=O)O	.	.	26*	.	-12	-7
[C-]#[N+][C@H](O[C@@H]1O[C@H](CO)[C@@H](O)[C@H](O)[C@H]1O)c1ccccc1	0	-5	7	4	2	-1
COC(=O)C1CSc2[nH]c(=O)sc2C1c1ccccc1 (stereo unspecified)	3	11	2	28*	0	1
O=S(=O)(Nc1ccc(Cl)cc1)c1ccc2c(c1)CCO2	-5	0	32*	20	0	0
COC(=O)c1ccccc1NC(=O)COC(=O)/C=C/c1cccs1	-1	17	1	1	.	.
Cc1ccc(C)c(S(=O)(=O)N2CCN(C(=O)/C=C/c3ccco3)CC2)c1	10	4	30*	0	-3	-7
COC(=O)c1ccc(C)c(NC(=O)CCNC(=O)c2ccc([N+](=O)[O-])cc2)c1	-3	-5	29*	3	5	6
Cc1cccc(-c2nc3sc(C)cc3c(=O)o2)c1	-6	74*	33*	-5	0	-6
Cc1c(NC(=O)C(C)OC(=O)c2ccc([N+](=O)[O-])s2)c(=O)n(-c2ccccc2)n1C (stereo unspecified)	33*	14	30*	22	-2	-3
COc1cccc(-c2c(C(=O)N/N=C/c3ccsc3)nnn2-c2nonc2N)c1	3	-1	3	1	-2	-1
CCC1CCCCN1CCCNC(=O)c1ccc(CS(=O)(=O)c2ccc(Br)cc2)o1 (stereo unspecified)	4	-7	2	3	6	-3
COc1cc2c(cc1OC)-c1cc(Nc3ccccc3)nc(=O)n1CC2	10	0	0	6	0	5
Cc1cc(C)nc(N(C#N)Cc2ccccc2)n1	5	7	-2	0	4	1

Screens deposited in PubChem by The Scripps Research Institute Molecular Screening Center.
